From PubChem BioAssay (NCI)
“And” between values parts separate entries of the source, which are not always exact repeats. Identical values can stand only once. About 83,000 compounds went through this panel and 20% of them were active in at least one assay; those are over-represented in the sample as a whole.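 96-well plates, one dose, 48 hours. Percent growth reported; active if below 10.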 A number with no mark means an inactive call. The source made the active and inactive calls. Where a SMILES comes first, the peptide text is derived from it. The star is where a group is joined. Trt = c1ccc(C(c2ccccc2)(c2ccccc2)*)cc1; Cbz = O=C(OCc1ccccc1)*

test system: SW-620 colon; assay: NCI-60 one-dose screen, 48 h (100 = growth as untreated, 0 = no growth, -100 = all killed); details: 10 µM
Procedure: Growth inhibition of the SW-620 human tumor cell line is measured as a screen for anti-cancer activity. Cells are grown in 96 well plates and exposed to the test compound for 48 hours. Compounds are tested at a single concentration, which is 10^-5 M for most compounds. The reported endpoint is percent growth (GI% or GIPRCNT), where numbers from 0 - 100% represent growth inhibition, and numbers from -100% - 0 represent cell death. For example, a value of 40 represents 60% growth inhibition. A value of 0 means no net growth occurred over the course of the experiment. A value of -40 indicates 40% of cells at the beginning of the experiment died by the end of the experiment. A value of -100 means all cells are dead at the end of the experiment.
NCI-60 Human Tumor Cell Lines Screen was performed using the standard one-dose NCI protocol, which is described in more detail at https://dtp.cancer.gov/discovery_development/nci-60/default.htm.
Compounds with GIPRCNT values below 10 were considered active. Activity score was based on GIPRCNT using the following formula: […]
Score is 0 for GIPRCNT values of 100 or above, 50 for GIPRCNT values of 0, and 100 for GIPRCNT values of -100.

| SMILES | growth [%] |
| --- | --- |
| O=C(Nc1cccc(Br)c1)Oc1cccc2cccnc12 | 106 |
| COc1ccc(-c2cscc2N)cc1 | 88.5 |
| O=C(Nc1c(Cl)cccc1Cl)Oc1cccc2cccnc12 | 26.8 |
| CN(C)C(=O)c1ccc(SC(=S)NCc2ccccc2)cc1 | 98.9 |

same assay, conditions: 10 µM unless noted

| SMILES | growth |
| --- | --- |
| N[C@H](C(=O)O)[C@@H]1CC(Cl)=NO1 | 10.2% [20 µM] |
| C1=C(c2ccccc2)C(c2ccc(OCCN3CCCCC3)cc2)Oc2ccccc21 (stereo not given) | 16.2% |
| CC(C)c1ccc2nc3ccc(C(=O)NCCN4CCN(c5ccccc5)CC4)cn3c(=O)c2c1 | 87.4% |
| CCOc1ccc(-c2nc3ccc(-c4nc5ccc(N6CCN(C)CC6)cc5[nH]4)cc3[nH]2)cc1 | -85.5% (active) |
| N#Cc1ccc([N+](=O)[O-])o1 | 106% |
| Oc1c(Cl)c2ccccc2c2ccccc12 | 111% |
| S=C(N/N=C/c1ccccn1)Nc1ccccn1 | 32.8% |
| Nc1nc(N)c2c(ccc3c2ccn3Cc2cccc([N+](=O)[O-])c2)n1 | -91.8% (active) |
| COC(=O)C(CSC(c1ccccc1)(c1ccccc1)c1ccccc1)NC(=O)C(CC(N)=O)NC(=O)OCc1ccccc1 (stereo not drawn) (Cbz-Asn-Cys(Trt)-OMe; configuration not given here) | 62.6% |
| Cn1c2c(c3ccccc31)CCN1C[C@@H]3CCCC[C@H]3C[C@@H]21 | 13.5% |
| O=C1c2ccccc2C(=O)c2sc(Nc3ccc(Cl)cc3)nc21 | -40% (active) |
| Nc1ncnc2c1ncn2C1OC(CO)C(O)C1O (stereo not given) | 112% and 85.1% and 106% |
| S=C(NCCNC(=S)[S][Sn]([c]1ccccc1)([c]1ccccc1)[c]1ccccc1)[S][Sn]([c]1ccccc1)([c]1ccccc1)[c]1ccccc1 | -97.5% (active) |
| CNc1ccc2c(c1)c1ccccc1n2C | 111% |
| COc1cc(/C=C/C(C)=O)ccc1O | 104% and 110% |
| Cc1ccc(NS(=O)(=O)c2ccc(C)cc2)cc1 | 104% and 107% |

| SMILES | growth |
| --- | --- |
| CC(=Nc1ccc(N(C)C)cc1)c1ccccc1 | 42.6% |
| CC(C)(C)c1ccc(O)c(C2CCCCC2)c1 | 99.6% |
| NC(=S)N/N=C\c1nccc2c(C(F)(F)C(F)(F)C(F)(F)F)cccc12 | 28.6% |
| NC(N)=N/N=C/c1ccc([N+](=O)[O-])o1 | 105% |
| CCC(CCCN(CC)CCc1ccccc1)OC(=O)c1cc(OC)c(OC)c(OC)c1 (stereo not given) | 82.9% |
| CN(Cc1cnc2nc(N)nc(N)c2n1)c1ccc(C(=O)NC(CCC(=O)O)C(=O)O)cc1 (stereo not given) | 27.5% |
| CCCCCCCCCCCCCCNCc1ccccc1 | 42.5% |
| Cc1ccc2nc(C[n+]3ccc4ccccc4c3)ccc2c1 | 80.2% |
| CNc1ccc(N)cc1 | 104% |
| COC(=O)Nc1nc2ccc(C(=O)c3ccccc3)cc2[nH]1 | 24.2% and 25% and 19.4% |
| O=C(O)C1C2CC3C(OC(=O)C31)C2Br (stereo not given) | 94.7% and 94.8% |
| Oc1c(Br)c(Br)c(O)c(Br)c1Br | 8.91% (active) |
| Oc1ccc(/C=N/NC(=S)Nc2ccccc2)nc1 | 39.4% |
| N#CSCc1c(Cl)cccc1Cl | 34.7% |
| COc1cc(/C=C(/C)C[N+](=O)[O-])ccc1O | 48.9% |
| COC(=O)c1nc(=S)[nH]c(C(=O)OC)c1C(=O)c1ccc2ccccc2c1 | 101% |

same assay, conditions: 100 µM

| SMILES | growth |
| --- | --- |
| O=C(Nc1cccc(Br)c1)Oc1cccc2cccnc12 | 25% |
| COc1ccc(-c2cscc2N)cc1 | 48.4% |
| O=C(Nc1c(Cl)cccc1Cl)Oc1cccc2cccnc12 | 23.5% |
| CN(C)C(=O)c1ccc(SC(=S)NCc2ccccc2)cc1 | -35.8% (active) |
